The structures appear in SMILES notation. This is part of a sample that, as a whole, favours compounds with a hit. Of some 79,000 tested, about 15% had one in any assay. Unmarked numbers belong to inactive results. No stated cut-off is given here; in the data, active means growth inhibition above about 70%; inactive means the rest.

This is an account of results in PubChem BioAssay (NCI).

A short description of one experiment: NCI Yeast Anticancer Drug Screen. Data for the sgs1 mgt1 strain (AID 161).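 Further: 0% = growth of cultures given vehicle only.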 Conditions: S. cerevisiae sgs1 mgt1 strain, at 50.0 µM, stronger effect = higher value. The method in brief:
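This yeast growth screen uses a strain with defined DNA-repair lesions; compound-treated growth is compared with vehicle-treated growth.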
Consider `Cc1ccc(C(=O)C(O)c2ccc(C)cc2)cc1` (stereo not given), for which the growth inhibition is 4.95%.

With `CC1(c2ccc(-c3ccccc3)cc2)NC(=O)NC1=O` (stereo not given), the growth inhibition is 14.9%.

Consider `N#CC(N)c1ccc(OCCCCCCCCCCOc2ccc(C(N)C#N)cc2)cc1` (stereo not given), for which the growth inhibition is -27.2%.

Turning to `O=C1NC(=O)C(=C/C=C/C=C\C2C(=O)NC(=O)NC2=O)C(=O)N1`, the growth inhibition is -10.1%.

Turning to `C=C(C)C(=O)OCCOCC(CC)CCCC` (stereo not given), the growth inhibition was -5%.

Regarding `CCCCCC(C/C=N/N(C)C)C(O)(C(F)(F)F)C(F)(F)F` (stereo not given), the growth inhibition was -5.15%.

With `CCOc1ccc(NC(=O)C(=O)CC(=O)c2sc(NNC(C)=O)nc2C)cc1`, the growth inhibition was 17.5%.

With `COc1ccc(Cc2ccccc2C(=O)c2ccc(OC)cc2)cc1`, the growth inhibition is 0.05%.

In the case of `COc1c(C(=O)O)ccc(C(=O)NCCCCCN(O)C(=O)CCC(=O)NCCCCCN(O)C(=O)CCC(=O)NCCCCCN(O)C(C)=O)c1OC`, the growth inhibition was -5.35%.

With `O=C1OC(c2ccc(Cl)cc2)=N/C1=C\c1c(Cl)cccc1Cl`, the growth inhibition was 11.9%.

In the case of `CCOC(=O)C1=C(C)Oc2cc3c(cc2C1c1ccc(OC)cc1)OCO3` (stereo not given), the growth inhibition is 23.5%.

In the case of `COc1ccc(-c2c3c(nc4nc(SCC(=O)c5ccc(Br)cc5)nc(N)c24)CCCC3)cc1OC`, the growth inhibition is -27.9%.

Regarding `CCCC1(C)OCC(CCl)O1` (stereo not given), the growth inhibition was -14.6%.

Consider `CCCCCCCCCCCC(=O)Nc1ccc(C(C)C)cc1`, for which the growth inhibition is -13.3%.

As for `COC(=O)C(O)(C(=O)OC)C1=C(N)C(=O)c2ccccc2C1=O`, the growth inhibition is 17.8%.

With `CC12CCC3c4ccc(OC(=O)C56C=CC(=O)C5C5C=CC6CC5)cc4CCC3C1CCC2=O` (stereo not given), the growth inhibition is -2.2%.

Take `COC(=O)CCc1cc(=O)oc2ccc3cc(CC(=O)OC)oc3c12`: the growth inhibition is 4.7%.

For `CCCCOC(=O)c1ccc(O)cc1.[Zn+2]`, the growth inhibition is -16.6%.

Turning to `CC(=O)C1=C(O)C2(O)C(=O)c3c(c(C)c4ccc(C)c(O)c4c3O)CC2C(N)C1=O` (stereo not given), the growth inhibition is 14.2%.

For the compound `O=C1CCCCC1CN1CCOCC1` (stereo not given), the growth inhibition was -5.3%.

For `Cc1ccc(/C=C(/C#N)C(N)=O)cc1`, the growth inhibition is 21.4%.

In the case of `O=C(CNc1ccc(Cl)cc1Cl)NC1C=Cc2ccc(S(=O)(=O)Nc3ccc(Cl)cc3Cl)cc2C1=O` (stereo not given), the growth inhibition was 44%.

In the case of `CC1(C)C(CC(=O)O)CC1C(=O)O` (stereo not given), the growth inhibition was -27.4%.

Consider `CC(O)CNC(=O)C(C)O` (stereo not given), for which the growth inhibition is -25.8%.

As for `CC1(C)[C@@H]2C[C@H]1[C@@H](Cc1cccc(C[C@H]3c4cc(-c5ccccn5)ncc4[C@H]4C[C@@H]3C4(C)C)c1)c1cc(-c3ccccn3)ncc12`, the growth inhibition was 45.4%.

In the case of `COC(=O)CC(NC(=O)OCc1ccccc1)C(=O)NCC(=O)NCC(=O)O` (stereo not given), the growth inhibition was -5.65%.

For `C=CCCc1cc(OC)ccc1C(=O)C(C)C`, the growth inhibition is -20.1%.

Take `CCOC(=O)Nc1cc(C(F)(F)F)ccc1F`: the growth inhibition is -14%.

As for `c1csc(-c2nn3c(C45CC6CC(CC(C6)C4)C5)nnc3s2)c1`, the growth inhibition is -20.1%.

For the compound `Cc1c2ccn3c(=O)c4ccccc4cc3c2c(C)c2c1[nH]c1ccccc12`, the growth inhibition was 9.45%.

As to `O=C(O)c1cc(-c2ccccc2)nc2c(Cl)cc(Cl)cc12`, the growth inhibition is -1.85%.

Take `CCOC(=O)C(CN1CCN(CC(NC=O)(C(=O)OCC)C(=O)OCC)CC1)(NC=O)C(=O)OCC`: the growth inhibition was -11.9%.

In the case of `COc1cc(C2c3cc4c(c(OC(=O)c5ccncc5)c3CC3COC(=O)C32)OCO4)cc(OC)c1OC` (stereo not given), the growth inhibition is 35.8%.

With `O=C(O)C1CCCCN1C(=O)c1ccccc1` (stereo not given), the growth inhibition was -12.2%.

Turning to `O=C1OC(c2cccc(Cl)c2)=N/C1=C\c1ccc(Cl)cc1`, the growth inhibition was 16.6%.

For the compound `CC1=C(C#N)C(C#N)(C#N)C(NN(C)C)C1` (stereo not given), the growth inhibition was 1.5%.

For the compound `S=C1c2cc(Cl)ccc2NC(=NC2CCCC2)C2CSCN12` (stereo not given), the growth inhibition was 51.5%.

Consider `CCCCCCCCO[Si](OCCCCCCCC)(OCCCCCCCC)OCCCCCCCC`, for which the growth inhibition was -16.8%.

As to `C=CC(C)(CCC=C(C)C)OC(C)=O` (stereo not given), the growth inhibition was 14.7%.

For the compound `COc1cc(/C=C/c2cc(/C=C/c3ccc(O)c(OC)c3)c([N+](=O)[O-])cc2[N+](=O)[O-])ccc1O`, the growth inhibition is 42.4%.

A further experiment in a line: NCI Yeast Anticancer Drug Screen. Data for the cln2 rad14 strain (AID 165).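 Further: 0% = growth equal to vehicle treated cultures.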 Conditions: S. cerevisiae cln2 rad14 strain, at 50.0 µM, stronger effect = higher value. The gist of the method:
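Yeast strain cln2 rad14, bearing defects in cell cycle control and DNA repair, serves as the test system; values reflect growth inhibition compared with vehicle.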
Consider `Cc1ccc(C(=O)C(O)c2ccc(C)cc2)cc1` (stereo not given), for which the growth inhibition was -24.1%.

On to `CC1(c2ccc(-c3ccccc3)cc2)NC(=O)NC1=O` (stereo not given), for which the growth inhibition was -22.5%.

As for `N#CC(N)c1ccc(OCCCCCCCCCCOc2ccc(C(N)C#N)cc2)cc1` (stereo not given), the growth inhibition is -7.8%.

In the case of `O=C1NC(=O)C(=C/C=C/C=C\C2C(=O)NC(=O)NC2=O)C(=O)N1`, the growth inhibition is 2.1%.

Regarding `C=C(C)C(=O)OCCOCC(CC)CCCC` (stereo not given), the growth inhibition is -0.3%.

As for `CCCCCC(C/C=N/N(C)C)C(O)(C(F)(F)F)C(F)(F)F` (stereo not given), the growth inhibition is -5.15%.

As to `CCOc1ccc(NC(=O)C(=O)CC(=O)c2sc(NNC(C)=O)nc2C)cc1`, the growth inhibition is 14.4%.

With `COc1ccc(Cc2ccccc2C(=O)c2ccc(OC)cc2)cc1`, the growth inhibition is -4.65%.

Turning to `COc1c(C(=O)O)ccc(C(=O)NCCCCCN(O)C(=O)CCC(=O)NCCCCCN(O)C(=O)CCC(=O)NCCCCCN(O)C(C)=O)c1OC`, the growth inhibition is -24.9%.

As for `O=C1OC(c2ccc(Cl)cc2)=N/C1=C\c1c(Cl)cccc1Cl`, the growth inhibition is 11.9%.

For the compound `CCOC(=O)C1=C(C)Oc2cc3c(cc2C1c1ccc(OC)cc1)OCO3` (stereo not given), the growth inhibition was -39.8%.

In the case of `COc1ccc(-c2c3c(nc4nc(SCC(=O)c5ccc(Br)cc5)nc(N)c24)CCCC3)cc1OC`, the growth inhibition was -0.55%.

In the case of `CCCC1(C)OCC(CCl)O1` (stereo not given), the growth inhibition was -13.2%.

For `CCCCCCCCCCCC(=O)Nc1ccc(C(C)C)cc1`, the growth inhibition is 18.3%.

For `COC(=O)C(O)(C(=O)OC)C1=C(N)C(=O)c2ccccc2C1=O`, the growth inhibition was -5.4%.

As to `CC12CCC3c4ccc(OC(=O)C56C=CC(=O)C5C5C=CC6CC5)cc4CCC3C1CCC2=O` (stereo not given), the growth inhibition is 16.1%.

Consider `COC(=O)CCc1cc(=O)oc2ccc3cc(CC(=O)OC)oc3c12`, for which the growth inhibition was -6.1%.

In the case of `CCCCOC(=O)c1ccc(O)cc1.[Zn+2]`, the growth inhibition was -41.9%.

Turning to `CC(=O)C1=C(O)C2(O)C(=O)c3c(c(C)c4ccc(C)c(O)c4c3O)CC2C(N)C1=O` (stereo not given), the growth inhibition was 11.7%.

For the compound `O=C1CCCCC1CN1CCOCC1` (stereo not given), the growth inhibition is -6.45%.

In the case of `Cc1ccc(/C=C(/C#N)C(N)=O)cc1`, the growth inhibition is 17.6%.

For `O=C(CNc1ccc(Cl)cc1Cl)NC1C=Cc2ccc(S(=O)(=O)Nc3ccc(Cl)cc3Cl)cc2C1=O` (stereo not given), the growth inhibition is 14.2%.

Regarding `CC1(C)C(CC(=O)O)CC1C(=O)O` (stereo not given), the growth inhibition was 11.2%.

For the compound `CC(O)CNC(=O)C(C)O` (stereo not given), the growth inhibition is -5.45%.

In the case of `CC1(C)[C@@H]2C[C@H]1[C@@H](Cc1cccc(C[C@H]3c4cc(-c5ccccn5)ncc4[C@H]4C[C@@H]3C4(C)C)c1)c1cc(-c3ccccn3)ncc12`, the growth inhibition was 16.8%.

As for `COC(=O)CC(NC(=O)OCc1ccccc1)C(=O)NCC(=O)NCC(=O)O` (stereo not given), the growth inhibition is 14.3%.

Consider `C=CCCc1cc(OC)ccc1C(=O)C(C)C`, for which the growth inhibition is -20.8%.

For the compound `CCOC(=O)Nc1cc(C(F)(F)F)ccc1F`, the growth inhibition is -43.9%.

Take `c1csc(-c2nn3c(C45CC6CC(CC(C6)C4)C5)nnc3s2)c1`: the growth inhibition is -11.3%.

Take `Cc1c2ccn3c(=O)c4ccccc4cc3c2c(C)c2c1[nH]c1ccccc12`: the growth inhibition was 16.7%.

For `O=C(O)c1cc(-c2ccccc2)nc2c(Cl)cc(Cl)cc12`, the growth inhibition was 9.8%.

As for `CCOC(=O)C(CN1CCN(CC(NC=O)(C(=O)OCC)C(=O)OCC)CC1)(NC=O)C(=O)OCC`, the growth inhibition was -0.5%.

In the case of `COc1cc(C2c3cc4c(c(OC(=O)c5ccncc5)c3CC3COC(=O)C32)OCO4)cc(OC)c1OC` (stereo not given), the growth inhibition is 15.8%.

For the compound `O=C(O)C1CCCCN1C(=O)c1ccccc1` (stereo not given), the growth inhibition is -0.05%.

Consider `O=C1OC(c2cccc(Cl)c2)=N/C1=C\c1ccc(Cl)cc1`, for which the growth inhibition was 11.2%.

Turning to `CC1=C(C#N)C(C#N)(C#N)C(NN(C)C)C1` (stereo not given), the growth inhibition is -8.6%.

As to `S=C1c2cc(Cl)ccc2NC(=NC2CCCC2)C2CSCN12` (stereo not given), the growth inhibition is -3.25%.

As to `CCCCCCCCO[Si](OCCCCCCCC)(OCCCCCCCC)OCCCCCCCC`, the growth inhibition is 6.9%.

In the case of `C=CC(C)(CCC=C(C)C)OC(C)=O` (stereo not given), the growth inhibition was 1.9%.

Regarding `COc1cc(/C=C/c2cc(/C=C/c3ccc(O)c(OC)c3)c([N+](=O)[O-])cc2[N+](=O)[O-])ccc1O`, the growth inhibition was -4.45%.
